Test results from PubChem BioAssay (NCI).
This is part of a sample that, as a whole, favours compounds with a hit. Of some 79,000 tested, about 15% had one in any assay. Active and inactive are the calls of the source. No stated cut-off is given here; in the data, active means growth inhibition above about 70%; inactive means the rest.

Assays:
[1] = NCI Yeast Anticancer Drug Screen. Data for the rad52 strain (AID 147);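 further: 0% = growth of vehicle-treated control cultures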; conditions: S. cerevisiae rad52 mutant growth inhibition, hits give high values
Method in brief: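 Compounds are applied to a genetically defined yeast strain lacking normal DNA damage repair, and inhibition of growth is expressed relative to cultures given vehicle only.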

[2] = NCI Yeast Anticancer Drug Screen. Data for the wt1 strain (AID 149);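 further: 0% = growth of vehicle-treated wt1 cultures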; conditions: S. cerevisiae wt1 strain (SPY 50644) growth inhibition, hits give high values
Method in brief: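 Growth inhibition read against vehicle controls after compound exposure of the wt1 yeast strain.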

[3] = NCI Yeast Anticancer Drug Screen. Data for the rad50 strain (AID 155);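 further: 0% = growth of vehicle-only cultures of the same strain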; conditions: S. cerevisiae rad50 strain growth inhibition, hits give high values
Method in brief: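 Readout: growth inhibition relative to vehicle-treated cultures. Compound exposure was carried out in a genetically defined yeast strain deficient in DNA damage repair.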

[4] = NCI Yeast Anticancer Drug Screen. Data for the mec2-1 strain (AID 157); conditions: S. cerevisiae mec2-1 strain, hits give high values
Method in brief: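 Strain: mec2-1 (DNA repair/cell cycle alteration). Compound exposure, then growth measured; inhibition expressed relative to vehicle.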

[5] = NCI Yeast Anticancer Drug Screen. Data for the rad14 strain (AID 159);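 further: 0% = growth of vehicle-treated control cultures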; conditions: S. cerevisiae rad14 strain growth inhibition, hits give high values
Method in brief: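 Growth inhibition vs vehicle controls; genetically altered yeast strain (DNA damage repair defect) treated with test compounds.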

[6] = NCI Yeast Anticancer Drug Screen. Data for the sgs1 mgt1 strain (AID 161);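 further: 0% = growth of cultures given vehicle only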; conditions: S. cerevisiae sgs1 mgt1 strain, hits give high values
Method in brief: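 Genetically altered yeast, compound exposure, growth inhibition relative to vehicle.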

[7] = NCI Yeast Anticancer Drug Screen. Data for the CLN2oe strain (AID 163);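 further: 0% = growth of vehicle-only control cultures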; conditions: S. cerevisiae CLN2oe strain, hits give high values
Method in brief: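 Growth of a genetically modified yeast strain is measured after compound exposure and compared with cultures given vehicle alone.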

[8] = NCI Yeast Anticancer Drug Screen. Data for the cln2 rad14 strain (AID 165);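 further: 0% = growth equal to vehicle treated cultures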; conditions: S. cerevisiae cln2 rad14 strain, hits give high values
Method in brief: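 Compounds are applied to the cln2 rad14 yeast strain, and growth is then compared with that of vehicle-treated cultures to give inhibition.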

[9] = NCI Yeast Anticancer Drug Screen. Data for the bub3 strain (AID 167); conditions: S. cerevisiae bub3 mutant strain, hits give high values
Method in brief: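 Readout: yeast growth inhibition, expressed relative to vehicle-only wells. The test organism is a mutant strain from a panel with lesions in DNA repair or checkpoint genes.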

[10] = NCI Yeast Anticancer Drug Screen. Data for the wt2 strain (AID 169);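 further: 0% = growth of vehicle-treated yeast cultures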; conditions: S. cerevisiae wt2 strain growth inhibition, hits give high values
Method in brief: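 This strain belongs to a panel of yeast strains with defined genetic alterations in DNA damage repair or cell cycle control. Compounds are applied, and growth inhibition is measured against vehicle-treated cultures.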

[11] = NCI Yeast Anticancer Drug Screen. Data for the mlh1 strain (AID 171);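 further: 0% = growth of vehicle-treated control cultures of the same strain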; conditions: S. cerevisiae mlh1 strain growth inhibition, hits give high values
Method in brief: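 Growth of the mutant yeast strain after compound exposure, expressed as inhibition relative to vehicle-only controls.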

[12] = NCI Yeast Anticancer Drug Screen. Data for the sgs1 strain (AID 173);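 further: 0% = growth of vehicle-only control cultures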; conditions: S. cerevisiae sgs1 mutant, hits give high values
Method in brief: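 Growth of a yeast strain bearing a defined genetic alteration is measured after compound treatment. Inhibition is expressed relative to vehicle-only controls.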

[13] = NCI Yeast Anticancer Drug Screen. Data for the mlh1 rad18 strain (AID 175); conditions: S. cerevisiae mlh1 rad18 strain growth inhibition, hits give high values
Method in brief: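 Read-out is yeast growth inhibition, calculated against vehicle-only controls. The compound was applied to a strain engineered with DNA damage repair alterations.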

[14] = NCI Yeast Anticancer Drug Screen. Data for the rad18 strain (AID 177); conditions: S. cerevisiae rad18 mutant growth inhibition, hits give high values
Method in brief: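 Growth of the mutant yeast strain after compound exposure, normalised to vehicle-only cultures.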

[15] = NCI Yeast Anticancer Drug Screen. Data for the rad50EPP+ strain (AID 151);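 further: 0% = growth of vehicle-treated control cultures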; conditions: S. cerevisiae rad50 mutant strain, hits give high values
Method in brief: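 Compounds were applied to the rad50EPP+ yeast strain, which bears a defined DNA repair alteration, and growth inhibition was determined relative to vehicle-treated cultures.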

[16] = at 5.0 µM (retest, dose inferred, filed as 0.5)
[17] = at 50.0 µM (retest, dose inferred, filed as 5.0)

Measured: growth inhibition

O=C(COc1ccc(Cl)cc1Cl)NO
inactive: [1]; at 1.2 µM -5% | [1]; at 3.7 µM 0% | [1]; at 11.0 µM 8% | [1]; at 33.0 µM 28% | [1]; at 100.0 µM 69% | [2]; at 1.2 µM -6% | [2]; at 3.7 µM -7% | [2]; at 11.0 µM -10% | [2]; at 33.0 µM -1% | [2]; at 100.0 µM 66% | [3]; at 1.2 µM -4% | [3]; at 3.7 µM -4% | [3]; [16] -138% | [3]; at 11.0 µM 10% | [3]; at 33.0 µM 50% | [3]; [17] 46% | [4]; at 1.2 µM 1% | [4]; at 3.7 µM -1% | [4]; [16] -46% | [4]; at 11.0 µM 11% | [4]; at 33.0 µM 43% | [4]; [17] -14% | [5]; at 1.2 µM -1% | [5]; at 3.7 µM 3% | [5]; at 11.0 µM 7% | [5]; at 33.0 µM 46% | [6]; [16] -58% | [6]; [17] 15% | [6]; at 50.0 µM 59.1% | [7]; at 1.2 µM -3% | [7]; at 3.7 µM -2% | [7]; at 11.0 µM 1% | [7]; at 33.0 µM 14% | [7]; at 100.0 µM 63% | [8]; [16] -60% | [8]; [17] -22% | [8]; at 50.0 µM 30.5% | [9]; at 1.2 µM -9% | [9]; at 3.7 µM -9% | [9]; [16] -67% | [9]; at 11.0 µM 2% | [9]; at 33.0 µM 24% | [9]; [17] 10% | [10]; at 1.2 µM -3% | [10]; at 3.7 µM -2% | [10]; at 11.0 µM -4% | [10]; at 33.0 µM -1% | [10]; at 100.0 µM 50% | [11]; at 1.2 µM 5% | [11]; at 3.7 µM -9% | [11]; at 11.0 µM -2% | [11]; at 33.0 µM 9% | [11]; at 100.0 µM 65% | [12]; at 1.2 µM -3% | [12]; at 3.7 µM 1% | [12]; at 11.0 µM 3% | [12]; at 33.0 µM 48% | [13]; [16] -118% | [13]; [17] -32% | [13]; at 50.0 µM 67.1% | [14]; at 1.2 µM -3% | [14]; at 3.7 µM 4% | [14]; at 11.0 µM 9% | [14]; at 33.0 µM 19% | [14]; at 100.0 µM 66%
active: [3]; at 50.0 µM 96.5% | [3]; at 100.0 µM 77% | [4]; at 50.0 µM 98.4% | [4]; at 100.0 µM 98% | [5]; at 100.0 µM 98% | [9]; at 50.0 µM 88% | [9]; at 100.0 µM 74% | [12]; at 100.0 µM 98%

O=[N+]([O-])c1ccc(C=Cc2ccccc2)cc1.[C-]#[O+].[C-]#[O+].[C-]#[O+].[Cr]
active: [1]; at 11.0 µM 70% | [1]; at 33.0 µM 88% | [1]; at 100.0 µM 82% | [2]; at 100.0 µM 79% | [15]; at 33.0 µM 71% | [3]; at 33.0 µM 83% | [3]; [17] 95% | [3]; at 50.0 µM 76.9% | [3]; at 100.0 µM 79% | [4]; at 33.0 µM 71% | [4]; [17] 86% | [4]; at 50.0 µM 79.8% | [4]; at 100.0 µM 72% | [5]; at 33.0 µM 83% | [5]; at 100.0 µM 82% | [6]; [17] 95% | [7]; at 100.0 µM 70% | [8]; [17] 91% | [8]; at 50.0 µM 70.9% | [9]; [17] 91% | [9]; at 100.0 µM 82% | [10]; at 33.0 µM 80% | [10]; at 100.0 µM 83% | [11]; at 100.0 µM 71% | [12]; at 33.0 µM 91% | [12]; at 100.0 µM 88% | [13]; [17] 96% | [14]; at 1.2 µM 70% | [14]; at 3.7 µM 93% | [14]; at 11.0 µM 94% | [14]; at 33.0 µM 89% | [14]; at 100.0 µM 86%
inactive: [1]; at 1.2 µM 8% | [1]; at 3.7 µM 28% | [2]; at 1.2 µM -2% | [2]; at 3.7 µM -1% | [2]; at 11.0 µM 1% | [2]; at 33.0 µM 65% | [15]; at 1.2 µM 10% | [15]; at 3.7 µM 32% | [15]; at 11.0 µM 62% | [15]; at 100.0 µM 67% | [3]; at 1.2 µM 6% | [3]; at 3.7 µM 18% | [3]; [16] 39% | [3]; at 11.0 µM 54% | [4]; at 1.2 µM 0% | [4]; at 3.7 µM 1% | [4]; [16] 5% | [4]; at 11.0 µM 8% | [5]; at 1.2 µM 3% | [5]; at 3.7 µM 12% | [5]; at 11.0 µM 53% | [6]; [16] 44% | [6]; at 50.0 µM 66% | [7]; at 1.2 µM -3% | [7]; at 3.7 µM -9% | [7]; at 11.0 µM -16% | [7]; at 33.0 µM 69% | [8]; [16] 10% | [9]; at 1.2 µM 2% | [9]; at 3.7 µM 10% | [9]; [16] -19% | [9]; at 11.0 µM 2% | [9]; at 33.0 µM 67% | [9]; at 50.0 µM 69.5% | [10]; at 1.2 µM -1% | [10]; at 3.7 µM -1% | [10]; at 11.0 µM 7% | [11]; at 1.2 µM -1% | [11]; at 3.7 µM -1% | [11]; at 11.0 µM 9% | [11]; at 33.0 µM 65% | [12]; at 1.2 µM 9% | [12]; at 3.7 µM 30% | [12]; at 11.0 µM 66% | [13]; [16] 68% | [13]; at 50.0 µM 62.1%
